From the supplement of paper PMC6331611 come the findings set out here.

For the test, the system named is Salmonella enterica serovar Typhimurium SL1344. The test can be described thus: normalized intracellular growth (luminescence, IQM-normalized) in RAW264.7 macrophages (fraction of plate interquartile mean); higher = more bacterial growth (less inhibition). The note with it: 10 µM.

± gives the standard deviation of the averaged measurements. The full ranking holds about 1,600 compounds; the median of “normalized intracellular growth (luminescence, IQM-normalized) in RAW264.7 macrophages” is about 1, and the lowest 2% start at about 0.43. Only a selection was taken, and the lowest values are over-represented in it overall.

As for `CC(=O)[O][Hg][c]1ccccc1`, the normalized intracellular growth (time point: T3 (3 h)) is 0.575 ± 0.093 and the normalized intracellular growth (time point: Tfinal (~6 h)) stood at 0.336 ± 0.15.
Regarding `CC[C@@H](c1cccc(O)c1)[C@@H](C)CN(C)C`, the normalized intracellular growth by setting is: (time point: T3 (3 h)) 1.09 ± 0.081; (time point: Tfinal (~6 h)) 0.708 ± 0.38.
On the same counts, the results for `C=C/C=C\CC1=C(C)[C@@H](OC(=O)[C@@H]2[C@@H](/C=C(\C)C(=O)OC)C2(C)C)CC1=O.C=C/C=C\CC1=C(C)[C@@H](OC(=O)[C@@H]2[C@@H](C=C(C)C)C2(C)C)CC1=O` are 1.01 ± 0.014 and 0.938 ± 0.13.
On the same counts, the results for `N=C1NC(=O)N2CC12` (stereo not given) are 1.051 ± 0.0073 and 0.853 ± 0.12.
On the same counts, the results for `C[CH2][Hg][S]c1ccccc1C(=O)[O-].[Na+]` are 0.4 ± 0.083 and 0.819 ± 0.26.
Regarding `OC[C@@H](O)[C@H]1O[C@@H]2O[C@H](C(Cl)(Cl)Cl)O[C@@H]2[C@H]1O`, the normalized intracellular growth by setting is: (time point: T3 (3 h)) 1.01 ± 0.039; (time point: Tfinal (~6 h)) 1.07 ± 0.077.
On the same counts, the results for `CCn1cc(C(=O)O)c(=O)c2cc3c(cc21)OCO3` are 0.923 ± 0.032 and 0.192 ± 0.011.
On to `CC[C@@H](C(=O)[C@@H](C)[C@@H](O)[C@H](C)[C@@H]1O[C@@H]([C@@H](CC)C(=O)O)CC[C@@H]1C)[C@H]1O[C@]2(C=C[C@@H](O)[C@]3(CC[C@@](C)([C@H]4CC[C@](O)(CC)[C@H](C)O4)O3)O2)[C@H](C)C[C@@H]1C`, for which the normalized intracellular growth runs as follows: (time point: T3 (3 h)) 1.06 ± 0.083; (time point: Tfinal (~6 h)) 0.73 ± 0.13.
As to `CC(O)CN1CCN(CC(=O)[O-])CCN(CC(=O)[O-])CCN(CC(=O)[O-])CC1.[Gd+3]` (stereo not given), the normalized intracellular growth came to 0.946 ± 0.083 (time point: T3 (3 h)) and 1.23 ± 0.098 (time point: Tfinal (~6 h)).
The corresponding values for `Oc1cc(Cl)ccc1Oc1ccc(Cl)cc1Cl` are 0.343 ± 0.083 and 0.256 ± 0.12.
Compound `CN1C[C@H](C(=O)N[C@]2(C)O[C@@]3(O)[C@@H]4CCCN4C(=O)[C@H](Cc4ccccc4)N3C2=O)C=C2c3cccc4[nH]cc(c34)C[C@H]21` yielded a normalized intracellular growth (time point: T3 (3 h)) of 1.03 ± 0.02 and a normalized intracellular growth (time point: Tfinal (~6 h)) of 0.769 ± 0.38.
Consider `CCN1C[C@]2(COC)[C@H](O)C[C@H](OC)[C@@]34[C@@H]5C[C@@]6(O)[C@H](OC(=O)c7ccccc7)[C@@H]5[C@@](OC(C)=O)([C@@H]([C@H](OC)[C@H]23)[C@@H]14)[C@@H](O)[C@@H]6OC`, for which the normalized intracellular growth reads like this: (time point: T3 (3 h)) 0.971 ± 0.025; (time point: Tfinal (~6 h)) 0.837 ± 0.045.
On to `CC([C@H](O)c1ccccc1)N(C)C` (stereo not given in full), for which the normalized intracellular growth runs as follows: (time point: T3 (3 h)) 0.977 ± 0.096; (time point: Tfinal (~6 h)) 1.08 ± 0.12.
On to `CC[C@H]1[C@@H]2C[C@H]3[C@@H]4N(C)c5ccccc5[C@]45C[C@@H]([C@@H]2[C@H]5O)N3[C@@H]1O`, for which the normalized intracellular growth (time point: T3 (3 h)) stood at 1.07 ± 0.066 and the normalized intracellular growth (time point: Tfinal (~6 h)) is 0.799 ± 0.035.
On the same counts, the results for `O=C([O-])Cc1ccccc1.[Na+]` are 1.15 ± 0.043 and 0.699 ± 0.11.
The corresponding values for `Oc1ccc(Cl)cc1` are 1.02 ± 0.017 and 1.13 ± 0.023.
Take `O=[N+]([O-])OCC(CO[N+](=O)[O-])O[N+](=O)[O-]`: the normalized intracellular growth stood at 1.01 ± 0.044 (time point: T3 (3 h)) and 0.68 ± 0.22 (time point: Tfinal (~6 h)).
The corresponding values for `CCCCOC(=O)c1ccccc1C(=O)OCCCC` are 1.029 ± 0.01 and 1.11 ± 0.15.
In the case of `Oc1ccc(Cl)cc1Cc1cc(Cl)ccc1O`, the normalized intracellular growth is 1.03 ± 0.02 (time point: T3 (3 h)) and 0.859 ± 0.13 (time point: Tfinal (~6 h)).
Take `C#CC(C)(O)CC` (stereo not given): the normalized intracellular growth (time point: T3 (3 h)) was determined as 0.971 ± 0.038 and the normalized intracellular growth (time point: Tfinal (~6 h)) came to 0.758 ± 0.24.
